# Results: PubChem BioAssay (NCI)
# About 79,000 compounds went through this panel and 15% of them were active in at least one assay; those are over-represented in the sample as a whole. Unmarked numbers belong to inactive results. The source made the active and inactive calls. Cut-off read from the data, not from the text of the source: active = growth inhibition above about 70%; inactive = the rest.
# What was measured:
# [1] = NCI Yeast Anticancer Drug Screen. Data for the rad52 strain (AID 147);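 note: 0% = growth of vehicle-treated control cultures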; conditions: S. cerevisiae rad52 mutant growth inhibition, hits give high values
# How it was run: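 Genetically altered yeast (DNA damage repair defect) treated with compound; inhibition calculated relative to vehicle.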
# [2] = NCI Yeast Anticancer Drug Screen. Data for the wt1 strain (AID 149);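 note: 0% = growth of vehicle-treated wt1 cultures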; conditions: S. cerevisiae wt1 strain (SPY 50644) growth inhibition, hits give high values
# How it was run: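 Yeast wt1 strain exposed to compounds; growth inhibition measured relative to vehicle-treated controls.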
# [3] = NCI Yeast Anticancer Drug Screen. Data for the rad50EPP+ strain (AID 151);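 note: 0% = growth of vehicle-treated control cultures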; conditions: S. cerevisiae rad50 mutant strain, hits give high values
# How it was run: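 Strain rad50EPP+; compound exposure; % growth inhibition vs vehicle.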
# [4] = NCI Yeast Anticancer Drug Screen. Data for the mgt1 strain (AID 153); conditions: S. cerevisiae mgt1 mutant growth inhibition, hits give high values
# How it was run: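 Read-out: yeast growth inhibition vs vehicle control. Strain mgt1, drawn from a panel altered in DNA damage repair or cell cycle control.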
# [5] = NCI Yeast Anticancer Drug Screen. Data for the rad50 strain (AID 155);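 note: 0% = growth of vehicle-only cultures of the same strain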; conditions: S. cerevisiae rad50 strain growth inhibition, hits give high values
# How it was run: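 Yeast carrying a defined DNA repair defect were exposed to test compounds, and growth was compared with vehicle-treated controls to give percent inhibition.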
# [6] = NCI Yeast Anticancer Drug Screen. Data for the mec2-1 strain (AID 157); conditions: S. cerevisiae mec2-1 strain, hits give high values
# How it was run: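 Cells of the genetically defined mec2-1 yeast strain are incubated with test compound. Inhibition of growth is calculated against vehicle-treated controls.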
# [7] = NCI Yeast Anticancer Drug Screen. Data for the rad14 strain (AID 159);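 note: 0% = growth of vehicle-treated control cultures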; conditions: S. cerevisiae rad14 strain growth inhibition, hits give high values
# How it was run: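 Yeast cells carrying a defined DNA-repair defect were exposed to compounds, and growth inhibition was calculated relative to vehicle-treated control cultures.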
# [8] = NCI Yeast Anticancer Drug Screen. Data for the sgs1 mgt1 strain (AID 161);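 note: 0% = growth of cultures given vehicle only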; conditions: S. cerevisiae sgs1 mgt1 strain, hits give high values
# How it was run: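 Mutant yeast exposed to compound; growth scored against vehicle-only wells.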
# [9] = NCI Yeast Anticancer Drug Screen. Data for the CLN2oe strain (AID 163);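 note: 0% = growth of vehicle-only control cultures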; conditions: S. cerevisiae CLN2oe strain, hits give high values
# How it was run: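 Strain altered in cell-cycle control, incubated with compound; growth compared to solvent-treated controls.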
# [10] = NCI Yeast Anticancer Drug Screen. Data for the cln2 rad14 strain (AID 165);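 note: 0% = growth equal to vehicle treated cultures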; conditions: S. cerevisiae cln2 rad14 strain, hits give high values
# How it was run: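 The screen exposed genetically defined yeast (cln2 rad14) to test compounds and scored growth inhibition relative to vehicle-treated controls.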
# [11] = NCI Yeast Anticancer Drug Screen. Data for the bub3 strain (AID 167); conditions: S. cerevisiae bub3 mutant strain, hits give high values
# How it was run: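 Compounds were applied to a genetically altered yeast strain carrying a cell-cycle control defect. Growth inhibition was scored against vehicle-treated controls.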
# [12] = NCI Yeast Anticancer Drug Screen. Data for the wt2 strain (AID 169);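 note: 0% = growth of vehicle-treated yeast cultures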; conditions: S. cerevisiae wt2 strain growth inhibition, hits give high values
# How it was run: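 Steps: yeast strain treated with compound; growth recorded; inhibition calculated relative to cultures given vehicle alone.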
# [13] = NCI Yeast Anticancer Drug Screen. Data for the mlh1 strain (AID 171);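 note: 0% = growth of vehicle-treated control cultures of the same strain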; conditions: S. cerevisiae mlh1 strain growth inhibition, hits give high values
# How it was run: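 Yeast screen: mutant strain plus compound, growth scored against vehicle control wells.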
# [14] = NCI Yeast Anticancer Drug Screen. Data for the sgs1 strain (AID 173);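 note: 0% = growth of vehicle-only control cultures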; conditions: S. cerevisiae sgs1 mutant, hits give high values
# How it was run: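 Inhibition of yeast growth served as the measure. The mutant strain was treated with each compound, and growth was normalised to cultures receiving vehicle alone.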
# [15] = NCI Yeast Anticancer Drug Screen. Data for the mlh1 rad18 strain (AID 175); conditions: S. cerevisiae mlh1 rad18 strain growth inhibition, hits give high values
# How it was run: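 Compound-treated yeast growth, normalised to vehicle controls. Strain bears defined DNA repair mutations.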
# [16] = at 5.0 µM (retest, dose inferred, filed as 0.5)
# [17] = at 50.0 µM (retest, dose inferred, filed as 5.0)
compound,measurement,setting,value
c1ccc2c(c1)sc1nc3ccncc3nc12,growth inhibition,[1]; at 1.2 µM,5%
same,growth inhibition,[1]; at 3.7 µM,16%
same,growth inhibition,[1]; at 11.0 µM,38%
same,growth inhibition,[1]; at 33.0 µM,61%
same,growth inhibition,[1]; at 100.0 µM,92% (active)
same,growth inhibition,[2]; at 1.2 µM,0%
same,growth inhibition,[2]; at 3.7 µM,13%
same,growth inhibition,[2]; at 11.0 µM,21%
same,growth inhibition,[2]; at 33.0 µM,20%
same,growth inhibition,[2]; at 100.0 µM,29%
same,growth inhibition,[3]; at 1.2 µM,23%
same,growth inhibition,[3]; at 3.7 µM,52%
same,growth inhibition,[3]; at 11.0 µM,55%
same,growth inhibition,[3]; at 33.0 µM,85% (active)
same,growth inhibition,[3]; at 100.0 µM,89% (active)
same,growth inhibition,[4]; at 1.2 µM,2%
same,growth inhibition,[4]; at 3.7 µM,-2%
same,growth inhibition,[4]; at 11.0 µM,-1%
same,growth inhibition,[4]; at 33.0 µM,-1%
same,growth inhibition,[4]; at 100.0 µM,2%
same,growth inhibition,[5]; at 1.2 µM,79% (active)
same,growth inhibition,[5]; at 3.7 µM,35%
same,growth inhibition,[5]; [16],-55%
same,growth inhibition,[5]; at 11.0 µM,61%
same,growth inhibition,[5]; at 33.0 µM,76% (active)
same,growth inhibition,[5]; [17],87% (active)
same,growth inhibition,[5]; at 50.0 µM,90% (active)
same,growth inhibition,[5]; at 100.0 µM,87% (active)
same,growth inhibition,[6]; at 1.2 µM,5%
same,growth inhibition,[6]; at 3.7 µM,1%
same,growth inhibition,[6]; [16],-38%
same,growth inhibition,[6]; at 11.0 µM,0%
same,growth inhibition,[6]; at 33.0 µM,3%
same,growth inhibition,[6]; [17],-8%
same,growth inhibition,[6]; at 50.0 µM,28.1%
same,growth inhibition,[6]; at 100.0 µM,9%
same,growth inhibition,[7]; at 1.2 µM,21%
same,growth inhibition,[7]; at 3.7 µM,10%
same,growth inhibition,[7]; at 11.0 µM,11%
same,growth inhibition,[7]; at 33.0 µM,19%
same,growth inhibition,[7]; at 100.0 µM,29%
same,growth inhibition,[8]; [16],-61%
same,growth inhibition,[8]; [17],-16%
same,growth inhibition,[8]; at 50.0 µM,3.7%
same,growth inhibition,[9]; at 1.2 µM,2%
same,growth inhibition,[9]; at 3.7 µM,5%
same,growth inhibition,[9]; at 11.0 µM,4%
same,growth inhibition,[9]; at 33.0 µM,4%
same,growth inhibition,[9]; at 100.0 µM,7%
same,growth inhibition,[10]; [16],-50%
same,growth inhibition,[10]; [17],-8%
same,growth inhibition,[10]; at 50.0 µM,9.05%
same,growth inhibition,[11]; at 1.2 µM,10%
same,growth inhibition,[11]; at 3.7 µM,3%
same,growth inhibition,[11]; [16],-51%
same,growth inhibition,[11]; at 11.0 µM,8%
same,growth inhibition,[11]; at 33.0 µM,11%
same,growth inhibition,[11]; [17],1%
same,growth inhibition,[11]; at 50.0 µM,6.1%
same,growth inhibition,[11]; at 100.0 µM,20%
same,growth inhibition,[12]; at 1.2 µM,13%
same,growth inhibition,[12]; at 3.7 µM,12%
same,growth inhibition,[12]; at 11.0 µM,17%
same,growth inhibition,[12]; at 33.0 µM,17%
same,growth inhibition,[12]; at 100.0 µM,29%
same,growth inhibition,[13]; at 1.2 µM,-5%
same,growth inhibition,[13]; at 3.7 µM,-1%
same,growth inhibition,[13]; at 11.0 µM,1%
same,growth inhibition,[13]; at 33.0 µM,8%
same,growth inhibition,[13]; at 100.0 µM,12%
same,growth inhibition,[14]; at 1.2 µM,-5%
same,growth inhibition,[14]; at 3.7 µM,-8%
same,growth inhibition,[14]; at 11.0 µM,3%
same,growth inhibition,[14]; at 33.0 µM,9%
same,growth inhibition,[14]; at 100.0 µM,13%
same,growth inhibition,[15]; [16],-110%
same,growth inhibition,[15]; [17],-30%
same,growth inhibition,[15]; at 50.0 µM,32.7%
CCC(=O)Oc1c(Cl)cc(Cl)c2ccccc12,growth inhibition,[1]; at 1.2 µM,-2%
same,growth inhibition,[1]; at 3.7 µM,-2%
same,growth inhibition,[1]; at 11.0 µM,-1%
same,growth inhibition,[1]; at 33.0 µM,4%
same,growth inhibition,[1]; at 100.0 µM,54%
same,growth inhibition,[2]; at 1.2 µM,-4%
same,growth inhibition,[2]; at 3.7 µM,-4%
same,growth inhibition,[2]; at 11.0 µM,-4%
same,growth inhibition,[2]; at 33.0 µM,-6%
same,growth inhibition,[2]; at 100.0 µM,13%
same,growth inhibition,[3]; at 1.2 µM,-2%
same,growth inhibition,[3]; at 3.7 µM,4%
same,growth inhibition,[3]; at 11.0 µM,10%
same,growth inhibition,[3]; at 33.0 µM,15%
same,growth inhibition,[3]; at 100.0 µM,49%
same,growth inhibition,[4]; at 1.2 µM,-8%
same,growth inhibition,[4]; at 3.7 µM,-10%
same,growth inhibition,[4]; at 11.0 µM,-2%
same,growth inhibition,[4]; at 33.0 µM,3%
same,growth inhibition,[4]; at 100.0 µM,28%
same,growth inhibition,[5]; at 1.2 µM,-5%
same,growth inhibition,[5]; at 3.7 µM,-4%
same,growth inhibition,[5]; [16],8%
same,growth inhibition,[5]; at 11.0 µM,-1%
same,growth inhibition,[5]; at 33.0 µM,5%
same,growth inhibition,[5]; [17],-53%
same,growth inhibition,[5]; at 50.0 µM,20.1%
same,growth inhibition,[5]; at 100.0 µM,35%
same,growth inhibition,[6]; at 1.2 µM,-2%
same,growth inhibition,[6]; at 3.7 µM,-2%
same,growth inhibition,[6]; [16],-9%
same,growth inhibition,[6]; at 11.0 µM,-2%
same,growth inhibition,[6]; at 33.0 µM,0%
same,growth inhibition,[6]; [17],-1%
same,growth inhibition,[6]; at 50.0 µM,-8.5%
same,growth inhibition,[6]; at 100.0 µM,32%
same,growth inhibition,[7]; at 1.2 µM,-7%
same,growth inhibition,[7]; at 3.7 µM,-4%
same,growth inhibition,[7]; at 11.0 µM,0%
same,growth inhibition,[7]; at 33.0 µM,9%
same,growth inhibition,[7]; at 100.0 µM,39%
same,growth inhibition,[8]; [16],-9%
same,growth inhibition,[8]; [17],49%
same,growth inhibition,[8]; at 50.0 µM,32%
same,growth inhibition,[9]; at 1.2 µM,-5%
same,growth inhibition,[9]; at 3.7 µM,-2%
same,growth inhibition,[9]; at 11.0 µM,-7%
same,growth inhibition,[9]; at 33.0 µM,-6%
same,growth inhibition,[9]; at 100.0 µM,22%
same,growth inhibition,[10]; [16],-16%
same,growth inhibition,[10]; [17],18%
same,growth inhibition,[10]; at 50.0 µM,15.2%
same,growth inhibition,[11]; at 1.2 µM,-4%
same,growth inhibition,[11]; at 3.7 µM,-6%
same,growth inhibition,[11]; [16],2%
same,growth inhibition,[11]; at 11.0 µM,-9%
same,growth inhibition,[11]; at 33.0 µM,-12%
same,growth inhibition,[11]; [17],-5%
same,growth inhibition,[11]; at 50.0 µM,12.1%
same,growth inhibition,[11]; at 100.0 µM,3%
same,growth inhibition,[12]; at 1.2 µM,-4%
same,growth inhibition,[12]; at 3.7 µM,-5%
same,growth inhibition,[12]; at 11.0 µM,-5%
same,growth inhibition,[12]; at 33.0 µM,-5%
same,growth inhibition,[12]; at 100.0 µM,20%
same,growth inhibition,[13]; at 1.2 µM,-2%
same,growth inhibition,[13]; at 3.7 µM,-2%
same,growth inhibition,[13]; at 11.0 µM,0%
same,growth inhibition,[13]; at 33.0 µM,10%
same,growth inhibition,[13]; at 100.0 µM,38%
same,growth inhibition,[14]; at 1.2 µM,-4%
same,growth inhibition,[14]; at 3.7 µM,-3%
same,growth inhibition,[14]; at 11.0 µM,2%
same,growth inhibition,[14]; at 33.0 µM,9%
same,growth inhibition,[14]; at 100.0 µM,43%
same,growth inhibition,[15]; [16],-10%
same,growth inhibition,[15]; [17],77% (active)
same,growth inhibition,[15]; at 50.0 µM,10.9%
